According to ChEMBL document CHEMBL3988442, “University of Dundee, Small-Polar-MMV Screening Library” (2021):

biological target: AMP-activated protein kinase, AMPK (Homo sapiens) (UniProt P54646+O43741+P54619+Q9UGJ0+Q9Y478+Q13131+Q9UGI9); assay: AMP-dependent Kinase enzyme assay. An in vitro enzyme assay that detects ADP turnover that is directly proportional to AMPK activity. This uses naive AMPK that is activated during the assay with MK-8722; type: functional; set-up: scale not given: direction of the effect not stated beside the values; conditions: 30 µM

Row | SMILES | Percent Effect [%]
1 | COC(=O)NCC(=O)N1CCCn2nc(CN3CC[C@H](F)C3)cc2C1 | 5.46
2 | Cc1nonc1CN1CC[C@@](O)(C2CCOCC2)[C@H](C)C1 | -6.73
3 | Cn1cccc1C1CCCN1Cc1noc(C(C)(C)C)n1 (stereo not given) | -15
4 | CCc1ccc2nc(C)cc(C(=O)NC3CCCCNC3=O)c2c1 (stereo not given) | -6.44
5 | CN(C)c1ncccc1NC(=O)COCC1CC1 | 2.89
6 | O=C(NCc1cc(-c2ccccc2)no1)NC1CCCCNC1=O (stereo not given) | -4.86
7 | Cc1ccccc1N1CCCN(C(=O)CCc2nncn2C)CC1 | -4.54
8 | N#Cc1ccc(SCCC(=O)O)cc1 | 6.5
9 | CC(=O)N1CCCC1(C(=O)N1CCCC1)c1cnccn1 (stereo not given) | -0.265
10 | O=C1CCCCN1Cc1cccc(OC(F)F)c1 | 11.1
11 | Cn1ccnc1CN1CCCC1CCc1ccccc1 (stereo not given) | -8.09
12 | Cc1csc(C(C)(C)NCCOc2ccc(CC#N)cc2)n1 | -8.66
13 | Cc1cc(NC(=O)N2CCC[C@@H]2CO)nn1-c1cccc(Cl)c1 | -3.24
14 | O=C(NCC(O)c1ccc(F)cc1)C1CCN(C2CCCCC2)CC1 (stereo not given) | -8.77
15 | NC(=O)C(NC1CCN(CC2CCCCC2)CC1)c1ccccc1 (stereo not given) | 0.144
16 | Cc1ccc(Oc2ncccc2CNC(=O)C2COC(=O)N2)c(F)c1F (stereo not given) | 3.47
17 | COc1cc(Br)c(S(=O)(=O)NC(=O)C(C)OC)cc1OC (stereo not given) | -6.43
18 | CCOc1ccccc1CN(C)C(=O)CN1C(=O)OC[C@@H]1C(C)C | 5.19
19 | CCN(Cc1nccn1C)C1CCN(c2ccccc2)C1=O (stereo not given) | -7.13
20 | CS(=O)(=O)NC(=O)c1ccn(-c2ccccc2Cl)n1 | 9.09

Row | SMILES | Percent Effect [%]
21 | Cc1ccnc(NC(=O)c2ccc(Br)o2)c1 | 5.24
22 | NC(=O)NC1CCN(Cc2ccccc2OCC(F)(F)F)CC1 | -5.97
23 | CC(C)c1ccc(CC(=O)N2CCCC3(CN(C)C(=O)O3)C2)cc1 (stereo not given) | 15
24 | CCC[C@H]1CN(S(=O)(=O)N(C)Cc2ccccc2)C[C@@H]1N | -0.364
25 | O=C(NCc1nnc2n1CCC2)c1cccc(Br)c1 | 3.99
26 | CC(CN1CCOCC1)n1cncc1-c1cnn(Cc2ccccc2)c1 (stereo not given) | 2.92
27 | Cc1ncc(CNC(CCO)C2CCCCC2)s1 (stereo not given) | 4.05
28 | O=C(Cc1nc(-c2ccncc2)n[nH]1)NCCCN1CCOCC1 | -0.0149
29 | CC(C)(O)CCc1cccc(C(=O)NCc2cnn3cccnc23)c1 | -0.643
30 | COCCNc1ccc(CNCc2cnc3nc(C)cc(C)n23)cc1 | -9.48
31 | O=C1CCC2(CCCN(CCn3cc(Cl)cn3)C2)CN1C1CCCC1 (stereo not given) | 14.4
32 | Cc1cc(C(=O)NCCN2CCCC(C)C2)nn1C(C)(C)C (stereo not given) | -4.71
33 | CCC(=O)Nc1ccc(F)cc1OC | -10.1
34 | N#Cc1c(N)nc2c(c1-c1c[nH]nc1C1CCCCC1)CNCC2 | 17.6
35 | CNC(=O)c1cccnc1NCc1ccc(-n2cccn2)cc1 | -0.487
36 | Cc1cc(C(=O)N2CCNC(=O)C2)c(C)n1CC(F)(F)F | 1.02
37 | CC1CN(CC(=O)NCc2ccc(F)cc2)CCN1c1nccs1 (stereo not given) | 10.2
38 | Cc1cc(C)c2c(NC(C)c3nncn3C3CCCC3)ncnc2n1 (stereo not given) | 4.35
39 | COc1ccc2c(c1)OCC(Cc1cc(C(=O)N3CCCC3)ccn1)C2 (stereo not given) | 0.531
40 | CC(C)Cn1nc(-c2ccc(C(=O)O)cc2)cc1-c1ccc(F)cc1 | 22.7
